Screen size: about 16,000 compounds; about 2,600 (16%) were called active. Not shown: some 20% with an inconclusive outcome. Calls follow the shape of the dose curve; as a rule, active = well fitted curve in the direction sought with a large enough effect; inconclusive = small, poorly fitted or top-dose-only effect, or effect the other way; inactive = no such curve, though single readings can be large or run the other way. The list is a sample of the results.
Biological target: Cytochrome P450 2D6 (Homo sapiens) (UniProt P10635)
Experiment: Cytochrome panel assay with activity outcomes
Settings: recombinant CYP, pro-luciferin dealkylation, luminescence, p450-cyp2d6; series mostly up to 57.1 µM
% is scaled to controls: 0 for no effect and ±100 for the full control effect.

Chain of Cytochrome P450 2D6 (Homo sapiens) (P10635 whole entry, looked up): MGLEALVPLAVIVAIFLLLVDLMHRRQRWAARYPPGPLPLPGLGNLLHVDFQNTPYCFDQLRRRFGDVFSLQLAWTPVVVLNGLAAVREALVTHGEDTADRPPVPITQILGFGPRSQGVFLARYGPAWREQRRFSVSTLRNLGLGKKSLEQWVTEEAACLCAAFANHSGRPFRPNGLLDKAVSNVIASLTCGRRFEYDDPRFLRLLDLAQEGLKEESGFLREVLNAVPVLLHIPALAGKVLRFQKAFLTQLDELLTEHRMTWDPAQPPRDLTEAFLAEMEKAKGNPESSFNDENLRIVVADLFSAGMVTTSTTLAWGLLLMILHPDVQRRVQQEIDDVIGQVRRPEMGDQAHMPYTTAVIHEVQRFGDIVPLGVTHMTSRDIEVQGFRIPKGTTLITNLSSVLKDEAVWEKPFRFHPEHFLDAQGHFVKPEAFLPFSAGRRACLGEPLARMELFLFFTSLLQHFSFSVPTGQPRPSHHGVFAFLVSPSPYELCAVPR

AC50, inactive:
CC(C)(C)C(=O)N1CCN(c2ccc([N+](=O)[O-])c(NCC3CCCO3)c2)CC1 (centres undefined)
CO[C@]1(NC(=O)CSCC#N)C(=O)N2C(C(=O)O)=C(CSc3nnnn3C)CS[C@H]21
COc1cc(Cn2cnnn2)ccc1O
CC(=O)NCCNc1ncnc2ccc(-c3ccccc3C#N)cc12
COC(=O)c1[nH]c(C)c(/C(O)=C2\C(=O)C(=O)N(CCN(C)C)C2c2cccs2)c1C (centres undefined)
COc1ncc2nc(-c3ccccc3)c(=O)n(-c3ccccc3)c2n1
COc1cc(CC(=O)O)c(C(C)=O)cc1OC
COc1ccc(NC(=O)CN(C)S(=O)(=O)c2ccc(Cl)cc2)c([N+](=O)[O-])c1
Cn1c(=O)c2[nH]c(C3CCCC3)nc2n(C)c1=O
C/C(=N\Nc1nc(N)cc(Cl)n1)c1cccc([N+](=O)[O-])c1
Cc1ccc(S(=O)(=O)c2c(C)nn(C(C)(C)C)c2OC(=O)c2cccs2)cc1
O=C(CCCn1c(=S)[nH]c2ccc(Br)cc2c1=O)NCC1CCCO1 (centres undefined)
CS(=O)(=O)N1CCC2(CC1)CN(c1ccc(-c3ccccc3)cc1)C2
Cc1ccccc1NC(=O)Cn1cnc2c1c(=O)n(C)c(=O)n2C
C=CCSc1nc2c(sc3nc(C)cc(C)c32)c(=O)[nH]1
O=C1N=C(N2CCC(Cc3ccccc3)CC2)S/C1=C/c1cn[nH]c1-c1ccccc1
COc1ccc(N2CCN(C(=S)Nc3cc(C)ccc3C)CC2)cc1
COc1ccc(-c2csc(NC(=O)Cn3nc(C)cc3C)n2)cc1
Cc1ccc2nc(NC(=O)CSCC(=O)OCC(=O)c3ccc(Br)cc3)sc2c1
COc1ccc(-c2csc(-n3ncc(-c4cccs4)c3N)n2)cc1
CC(C)C(NC(=O)OCc1ccccc1)C(=O)O (centres undefined)
COc1ccc(N2CCN(Cc3nc4c(c(=O)n(C)c(=O)n4C)n3CC(C)=O)CC2)cc1
C/C(=C\C1CCCCC1)C(NC(=O)c1ccc(C(F)(F)F)cc1)c1ccc(-c2ccccc2)cc1 (centres undefined)
O=c1cc(-c2ccccc2)oc2cc(O)c(O)c(O)c12
CC(C)NC(=O)N1CCCC2(CCN(C(=O)c3ccncc3)CC2)C1
Cc1ccc(NC(=O)Cn2nc([N+](=O)[O-])c(Br)c2C)cc1C
Cc1cc(C)c(C#N)c(SCC(=O)c2ccc(Cl)cc2Cl)n1
COCCNC(=O)c1cc(-c2cccc(OC)c2)on1
CCC(C)NC(=O)c1ccccc1NC(=O)Nc1ccccc1 (centres undefined)
Cc1noc(C)c1-c1cc(Nc2ccc(F)cc2)ncn1
C[C@@]1(C(=O)O)NCCc2cc(O)c(O)cc21
Cc1cc(C)c(NC(=O)C[C@H](CC(=O)O)c2cccc3ccccc23)c(C(=O)N2CCC3(CCCC3)CC2)c1
O=C(Nc1cccc(F)c1)Nc1ccccn1
Clc1ccc(Cl)c(OCc2cc(-c3ccccc3Cl)on2)c1
CC(C)(C)CC(=O)NC(=S)N1CCCCCC1
Cn1nc(C(F)(F)F)c(/C=N/OCc2c(Cl)cccc2Cl)c1Cl
Cc1ccc(C)c(Nc2nc3nonc3nc2N2CCOCC2)c1
C=C(CC1([C@@H](NP(=O)(c2ccccc2)c2ccccc2)[C@H]2C[C@@H]2CCN(C(=O)OCC)S(=O)(=O)c2ccc(C)cc2)CC1)c1ccccc1
CN(C)CCn1nnnc1SCC1=C(C(=O)O)N2C(=O)[C@@H](NC(=O)Cc3csc(N)n3)[C@@H]2SC1
COc1ncc2nc(C)c(=O)n(-c3ccccc3)c2n1
COc1ccc(OC)c(NC(=O)CSCc2cnn(-c3ccccc3)c2-n2cccc2)c1
COc1ccc(Oc2nc3ccccc3nc2C(F)(F)F)cc1
COc1ccc(Oc2ncc3nc(-c4cccc(C#N)c4)c(=O)n(Cc4cccc(OC)c4)c3n2)cc1
CSc1nc(Cl)cc(N(CCO)CCO)n1
COc1ccc(C2/C(=C(/O)c3ccc4c(c3)CC(C)O4)C(=O)C(=O)N2CCN2CCOCC2)cc1 (centres undefined)
CC(=O)c1cc2c(cc1NC(=O)c1c(-c3ccccc3)noc1C)OCO2
CSc1nc(C)c(CCOC(=O)c2ccccc2)c(=O)[nH]1

AC50, active:
CC(C)CN1CCC2(CC1)CCN(S(=O)(=O)c1ccccc1)CC2 1 µM
Cc1ccccc1-c1nc(-n2ccnc2)c2ccccc2n1 15.8 µM
C[C@@H](C(=O)Nc1ccc2ccccc2c1)[C@H]1C[C@]1(C)[C@H](NS(=O)(=O)c1ccc(-c2ccccc2)cc1)c1ccccc1 2 µM
Cc1cc(NC(=O)CSc2nc3ccccc3c(=O)n2CCCC(=O)NCc2ccco2)n[nH]1 15.8 µM
CCN(CC)c1ccc(/C=C/c2nc3ccccc3s2)cc1 28.2 µM
Oc1c(Br)cc(Br)cc1CN(Cc1cc(Br)cc(Br)c1O)C1CCCCC1 0.251 µM
O=C(c1cccs1)N1CCN(C(=O)C(c2ccccc2)c2ccccc2)CC1 10 µM
CCCCCCCCCCCCCCCC[N+](C)(C)CCN(Cc1ccc(OC)cc1)c1ncccn1 12.6 µM
COC(=O)c1cccc(NC(=O)CCCOc2ccccc2)c1 10 µM

activity, negative = inhibition, inactive:
C#C[C@@]1(O)CC[C@@H]2[C@@H]3CCC4=CC(=O)CC[C@@H]4[C@H]3CC[C@]21CC -0.799% [at 25.6 µM]
Cc1ccc2[nH]c3nc(CCCn4ccnc4-c4ccccc4)nnc3c2c1 -15.6% [at 11.4 µM]
O=C(O)CN(CCN(CC(=O)O)CC(=O)O)CC(=O)O.[Mn] 9.26% [at 11.4 µM]
COc1ccc(C[C@H](N)C(=O)N[C@@H]2[C@H](O)[C@H](n3cnc4c(N(C)C)ncnc43)O[C@@H]2CO)cc1 2.91% [at 25.6 µM]
CC(CO)(CO)N=Cc1cc(I)cc(I)c1O 3.56% [at 11.4 µM]
CO[C@H]1COC(=O)C/C=C\[C@@H](C)COC(=O)[C@@H](OCc2ccccc2)/C=C\[C@@H]1C 1.83% [at 11.4 µM]
COc1ccc2c(c1)c(CC(=O)OCC(=O)O)c(C)n2C(=O)c1ccc(Cl)cc1 7.38% [at 25.6 µM]
N#C/C(=C\Nc1ccccn1)C(=O)c1ccco1 -1.48% [at 11.4 µM]
